# Measurements as given in PubChem BioAssay AID2417 (National Center for Advancing Translational Sciences (NCATS), 2010).
# Screen size: about 140,000 compounds; about 4,300 (3.1%) were called active. About 21% were inconclusive and are not listed.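 How the source made its calls: active means readout at or below -70, meaning at least 70% loss of cells showing the perinucleolar compartment, a nuclear body marking cancer cells; inconclusive means readout between -30 and a set limit; inactive means the rest.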 The entries come from a sample that favours actives as a whole.
# Test: High Content Assay for Compounds that inhibit the Assembly of the Perinucleolar Compartment;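 further: plate controls were DMSO wells for no effect and camptothecin positive control wells for full effect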
# Settings: PC3M PTB-GFP, PNC prevalence imaging, 16 h; at 10 µM; active compounds read low
# Outline: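 PC3M cells stably expressing PTB-GFP, 750–1000 cells/well, treated 16 h at 37 °C with compound (23 nl of library stock), in duplicate. After paraformaldehyde fixation and Hoechst stain, imaged at 20x; PNC prevalence scored by image analysis.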
row,Compound,"activity change (PNC), negative = inhibition"
1,Cc1noc(C)c1C(=O)N1CCOCC1,0.83% (inactive)
2,CN(C)CCNC(=O)Cc1ccc([N+](=O)[O-])cc1,15.1% (inactive)
3,CCOC(=O)NN1C(=O)c2ccccc2NC1c1cccc(O)c1 (centres undefined),-6.12% (inactive)
4,O=C(O)C1CC(=O)N(Cc2cccnc2)C1 (centres undefined),-9.97% (inactive)
5,COc1ccc(NC(=S)NC2CCS(=O)(=O)C2)cc1 (centres undefined),36.6% (inactive)
6,CCOc1ccc2nc(NC(=O)c3cc([N+](=O)[O-])ccc3N3CCOCC3)sc2c1,-84.5% (active)
7,CCCCc1cc2c(s1)CCCC/C2=N/O,0.0645% (inactive)
8,O=C(NC1CCN(Cc2ccccc2)CC1)c1c(F)cccc1F,-1.56% (inactive)
9,CCc1ccc2c(c1)C(c1ccc([N+](=O)[O-])cc1)=NNC(c1ccccc1)=N2,34.2% (inactive)
10,C=CCOc1ccc(/C=N/n2cncn2)cc1OC,5.24% (inactive)
11,CCc1ccc(C(=O)OCC(=O)Nc2cccc(S(=O)(=O)NC3=NCCCCC3)c2)cc1,14.5% (inactive)
12,O=C(Cn1cc(C(F)(F)F)ccc1=O)N/N=C/c1ccc(Cl)cc1Cl,32% (inactive)
13,FC(F)(F)c1cc(-c2ccco2)nc(N2CCOCC2)n1,27.9% (inactive)
14,COCCOC(=O)C1=C(C)N=c2s/c(=C\c3cccs3)c(=O)n2C1c1cccs1 (centres undefined),-82.9% (active)
15,COc1ccc(-c2cc(C(=O)NC(Cc3c[nH]c4ccccc34)C(=O)O)c(C)o2)cc1OC (centres undefined),41% (inactive)
16,O=C(COc1ccccc1)NCc1ccc2c(c1)OCO2,24% (inactive)
17,COc1ccc(NC(=S)NCC2CCN(c3ccc(OC)cc3)C2)cc1 (centres undefined),-116% (active)
18,CCN(CC(=O)NC1CCS(=O)(=O)C1)S(=O)(=O)c1ccccc1 (centres undefined),-23.3% (inactive)
19,CC1CCCCN1S(=O)(=O)c1ccc(S(=O)(=O)N(CC(=O)Nc2ccccc2)Cc2cccs2)cc1 (centres undefined),-17.2% (inactive)
20,CCCCOC(=O)c1[nH]c(C)c(C(=O)OC)c1C,-88.2% (active)
21,COc1cccc(/C=N/Nc2ncc(C(F)(F)F)cc2Cl)c1O,-85.6% (active)
22,CCOC(=O)Nc1sc(C(=O)N(C)C)c(C)c1C(=O)OCC,10.4% (inactive)
23,O=C(COC(=O)/C=C/c1ccc(S(=O)(=O)N2CCCCCC2)cc1)NCc1ccccc1Cl,0.0752% (inactive)
24,Cc1cc(C(=O)N/N=C/c2cc([N+](=O)[O-])cc(C)c2O)n[nH]1,-128% (active)

row,Compound,"activity change (PNC), negative = inhibition"
1,COCC(=O)Nc1nnc(COc2ccccc2)s1,5.3% (inactive)
2,CCOc1ccc(C(=O)Nc2cc(OC)ccc2OC)cc1,-127% (active)
3,O=C(CNC(=O)Cc1ccccc1)NCC(=O)OCC(=O)c1ccccc1Cl,90.5% (inactive)
4,Cc1ccc(C(=O)CNc2ccc(F)cc2)cc1,23.7% (inactive)
5,O=c1c2c(ncn1Cc1ccccc1)nc1n2CCC1,-8.18% (inactive)
6,CNC(=O)/C(C#N)=C/c1c(F)cccc1Cl,52.2% (inactive)
7,CC(=O)NC1C(Oc2ccc(C)cc2)OC2COC(c3ccco3)OC2C1O (centres undefined),-119% (active)
8,CCNc1nc(NC(C)C)nc(N2CC(=O)N(CC(=O)OCC)C2=N)n1,3.87% (inactive)
9,CC(C)(C)c1ccc(NC(=O)COC(=O)CCc2nc3ccccc3c(=O)[nH]2)cc1,-24.2% (inactive)
10,CC(C)n1c(NCc2c[nH]c3ccccc23)nc2ccccc21,-100% (active)
11,COC(=O)C1=C(C)N(c2ccc(Br)cc2)C(=O)/C1=C\c1ccco1,-80.8% (active)
12,C/C(CCC(=O)OC[C@H]1O[C@H](C#Cc2ccccc2)C=C[C@@H]1Oc1ccc(C)cc1)=N\OC[C@@H](O)[C@H]1O[C@@H]2OC(C)(C)O[C@@H]2[C@H]1O,49% (inactive)
13,O=C(COc1ccc(Cl)cc1)N1CCN(S(=O)(=O)c2ccc(Cl)cc2)CC1,-28.2% (inactive)
14,CCOC(=O)c1sc(NC(=O)c2cc(S(=O)(=O)N3CCOCC3)ccc2C)nc1C,-23.4% (inactive)
15,Cc1cccc(C)c1NC(=O)C(c1ccccc1)N1CC(=O)Nc2ccccc21 (centres undefined),43.2% (inactive)
16,CC(=O)Nc1ccc(C(=O)OCC(=O)Nc2ccc([N+](=O)[O-])cc2C(F)(F)F)cc1,-8.91% (inactive)
17,CCC(CC)C(=O)N1CCN(c2cccc(C)c2C)CC1,-15.3% (inactive)
18,Cc1ccc(CN2CCN(/N=C/c3cccnc3)CC2)c(C)c1,-5.48% (inactive)
19,COc1cc(C(=O)Nc2cc(C(F)(F)F)ccc2N2CCOCC2)ccc1O,44.6% (inactive)
20,FC(F)(F)c1cccc(-c2cc3ccccc3nc2N2CCCC2)c1,-94.9% (active)
21,CC1(C)C(=O)Nc2ccccc2N1C(=O)COC(=O)Cn1cnc2ccccc2c1=O,-28.4% (inactive)
22,Cc1cc(Cl)ccc1NC(=S)N1CCC(C(N)=O)(N2CCCCC2)CC1,74.5% (inactive)
23,O=C(/C=C/c1c(Cl)cccc1Cl)NCc1ccccc1,-1.54% (inactive)
24,CCNS(=O)(=O)c1ccc(NC(=O)Nc2cccc(C(F)(F)F)c2)cc1,-8.69% (inactive)

row,Compound,"activity change (PNC), negative = inhibition"
1,CCc1ccc(N2CC(C(=O)NC3=NCCS3)CC2=O)cc1 (centres undefined),10.4% (inactive)
2,Cc1cc([N+](=O)[O-])nn1CC(=O)Nc1ccc(Cc2ccncc2)cc1,-5.96% (inactive)
3,COC(=O)c1ccc(CSc2nc3ccccc3c(=O)n2-c2cccc(OC)c2)o1,7.85% (inactive)
4,CCCN=C1NC(=O)C(CC(=O)NCCc2ccc(OC)c(OC)c2)S1 (centres undefined),58.6% (inactive)
5,COc1ccccc1Oc1ccc(N/C=C2/CCCC2=O)cc1,39.1% (inactive)
6,CSCCC(Nc1ccc(S(=O)(=O)N2CCOCC2)cc1[N+](=O)[O-])C(=O)OCC(=O)N(C(C)C)C(C)C (centres undefined),-25.5% (inactive)
7,Cc1ccc(C2C3=C(Nc4[nH]n(-c5ccccc5)c(=O)c42)c2ccccc2C3=O)cc1 (centres undefined),-4.45% (inactive)
8,COc1ccc(-c2cc(C(=O)NCc3ccco3)no2)cc1OC,-7.14% (inactive)
9,N=c1c2c(-c3ccccc3)c(-c3ccccc3)n(Cc3ccccc3)c2ncn1CCCO,-90.2% (active)
10,O=c1[nH]cnc2c1c(-c1ccccc1)cn2-c1ccc(F)cc1,-108% (active)
11,CCCCOc1ccc(CSC(=N)N)cc1[N+](=O)[O-],-6.06% (inactive)
12,CC(=O)CCC(=O)c1ccc2ccccc2c1,36.3% (inactive)
13,CCN(CC)CCNC(=O)Cn1cnc2sc(C)c(S(=O)(=O)N3CCOCC3)c2c1=O,-100% (active)
14,O=C(CC1NCCNC1=O)Nc1cc(Cl)cc(Cl)c1 (centres undefined),29.9% (inactive)
15,CC(=O)Nc1cccc(NC(=O)c2c(-c3ccccc3)noc2C)c1,19.7% (inactive)
16,CC(C)CCNC(=O)c1cccnc1Sc1ccccc1,23.2% (inactive)
17,O=C(NCc1cccnc1)c1cn(-c2ccccc2)nc1-c1cccs1,-139% (active)
18,O=C(/C=C/NCc1ccc(F)cc1)c1ccccc1,-6.98% (inactive)
19,O=C1NC(c2ccccc2)=NC1(Nc1ccccn1)C(F)(F)F (centres undefined),23.3% (inactive)
20,O=C(c1cccc(C(=O)N2CCc3ccccc32)n1)N1CCc2ccccc21,8.65% (inactive)
21,O=C(c1ccc(CSc2ccccc2)cc1)N1CCCCCC1,-13.8% (inactive)
22,COc1ccc(/C(N)=N/OC(=O)Cc2ccccc2)cc1,17.5% (inactive)
23,COC(=O)c1c(C)[nH]c(C(=O)/C=C/c2ccc(Cl)cc2)c1C,0.424% (inactive)
24,CCOc1cccc(-n2nnnc2-c2ccc(OC)cc2)c1,-83.5% (active)

row,Compound,"activity change (PNC), negative = inhibition"
1,O=C(NCCN=C1NS(=O)(=O)c2ccccc21)c1ccc(S(=O)(=O)N2CCOCC2)cc1,-5.59% (inactive)
2,COc1cc2c(cc1OC)C(Nc1ccc(S(N)(=O)=O)cc1)=NC(C)(C)C2,-18.6% (inactive)
3,COc1ccc(OCC(=O)N2CCOCC2)cc1,-29.5% (inactive)
4,CC1Cc2nc(SCC(=O)Nc3ccccc3F)n(C)c(=O)c2S1 (centres undefined),-100% (active)
5,CC(C)CNC(=O)COC(=O)/C=C/c1ccco1,0.199% (inactive)
6,O=C(CNS(=O)(=O)c1ccccc1)NCC(=O)OCc1ccccc1F,26% (inactive)
7,Cc1ccc(NC(=O)c2sccc2C)cc1[N+](=O)[O-],-105% (active)
8,CC1Cc2ccccc2N1C(=O)CSc1nc2ccccc2o1 (centres undefined),31.3% (inactive)
9,Cc1ccc(N2CCN(c3ccc(C)cc3)C2c2ccccn2)cc1,-81.6% (active)
10,COCCOC(=O)C1=C(C)NC(=O)CC1c1cc2c(cc1Br)OCO2 (centres undefined),63.3% (inactive)
11,CCOC(=O)c1c(NC(=O)Cn2nc(C(F)(F)F)cc2C)sc2c1CCC2,36.1% (inactive)
12,O=C(Nc1nncs1)c1cccc(S(=O)(=O)N2CCCCC2)c1,-22% (inactive)
13,COC1=CCC2([N+](=O)[O-])CN(CC(=O)O)CC1([N+](=O)[O-])C2 (centres undefined),6.59% (inactive)
14,Cc1ccc(N(CC(=O)Nc2cccc(N(C)S(C)(=O)=O)c2)S(C)(=O)=O)cc1,24.2% (inactive)
15,Cn1nccc1CNC(=O)c1ccnn1C,23.5% (inactive)
16,CC(=O)Nc1ccc(SCC(=O)Nc2ccccc2Oc2ccccc2)cc1,-10.5% (inactive)
17,CCOC(=O)C(C)Sc1nnc(CSc2nc3nc(C)cc(C)n3n2)o1 (centres undefined),-12% (inactive)
18,CC(=O)Nc1ccc(NC(=O)C(C)OC(=O)c2ccccc2C(=O)c2ccc(Cl)c([N+](=O)[O-])c2)cc1 (centres undefined),14.8% (inactive)
19,Cc1onc(-c2ccccc2Cl)c1C(=O)NCCn1ccc2ccccc21,-12.7% (inactive)
20,COc1ccc(S(=O)(=O)N2CCC(C(=O)N3CCOCC3)CC2)cc1OC,-7.88% (inactive)
21,CCOC(=O)c1c(C)n(C)c2ccc(OC)c(NS(=O)(=O)CC)c12,-8.82% (inactive)
22,Cc1nn(-c2ccccc2)c(-n2cccc2)c1C(=O)O,4.84% (inactive)
